# PubChem BioAssay (NCI)
# About 83,000 compounds went through this panel and 20% of them were active in at least one assay; those are over-represented in the sample as a whole.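 Assay: single dose, 48 h. Readout: percent growth (0 = no net growth; negative = cell death). Active: <10.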 Unmarked numbers belong to inactive results. Activity calls are given as the source filed them.
# Test system: RPMI-8226 leukemia
# Test: NCI-60 one-dose screen, 48 h (100 = growth as untreated, 0 = no growth, -100 = all killed)
# Settings: 10 µM unless noted
row,Compound,growth
1,c1c[nH]c(CNC2CCCCC2)c1,103%
2,COc1ccc2c(c1)CCCN2c1c2ccccc2nc2ccccc12,20.5%
3,CC/C=C/C/C=C/C/C=C/C/C=C/C/C=C/C/C=C/CCC(=O)Nc1ccn([C@@H]2O[C@H](CO)[C@@H](O)C2(F)F)c(=O)n1,28.1%
4,Cc1ccc2nc(NC(=O)CSc3nc(-c4ccccc4)c(C#N)c(=O)n3Cc3ccccc3)sc2c1,67.8%
5,NNC(=O)c1nc(N)n(-c2ccc(S(N)(=O)=O)cc2)n1,91.4%
6,O=C(CC(SCc1ccccc1)c1ccccc1)c1ccccc1 (configuration not stated),38.5%
7,COC1=C(OC)C(=O)C(OC)=C(OC)C1=O,102%
8,COC(=O)CCC1=C(C)C2=NC1=CC1=NC(=CC3=NC(=Cc4[nH]c(/c(=C(/C)O)c4C)=C2)C(C(C)=O)=C3C)C(C)=C1CCC(=O)OC,85.7%
9,CC1=CN2C(=O)C3C4=C(CCCC4)SC3N=C2CN1c1c(C)cccc1C (configuration not stated),54.4%
10,O=C(Nc1cccc(Oc2nnc(Cl)c3ccccc23)c1)Nc1ccc(Cl)c(C(F)(F)F)c1,-15.9% (active)
11,CN1CCN(CCCOc2ccc3nc(Nc4ccc(F)c(F)c4)ccc3c2)CC1,28.8%
12,COc1ccccc1NC(=O)N/C(N)=N/c1nc2ccccc2s1,9.34% (active)
13,Cc1ccc(Nc2nc(N)nc(CSCC(=O)NN)n2)cc1,101%
14,CC1CC(C(C)(C)C)C(=O)C(C(C)(C)C)C1 (configuration not stated),111%
15,O=C(O)c1ccc2c(c1Cl)C(=O)c1ccccc1C2=O,104%
16,N=c1sc(Cc2ccc(Cl)cc2)cn1CC(=O)c1ccc(F)cc1,74.1%
17,CCCCn1c(=O)c2c(nc3n2CCCN3CCc2ccc(OCC(=O)NCCN(CC)CC)cc2)n(CCCC)c1=O,61.5%
18,COc1ccc(NC(=O)c2nc(-c3cc(OC)c(OC)c(OC)c3)n(-c3cccc4ccccc34)n2)cc1OC,11.6%
19,O=C1CCc2c(sc3[nH]c(=S)n(-c4ccc(OC(F)(F)F)cc4)c(=O)c23)C1,-21.7% (active)

row,Compound,growth
1,C[C@@]1(CCC#N)[C@H]2CC[C@@H]3[C@H]4[C@H](C(=O)/C=C/c5cccnc5)CC[C@]4(C#N)CC[C@@]3(C)[C@]2(C)CC[C@H]1C(=O)/C=C/c1cccnc1,-2.94% (active)
2,Cc1c(C)c2c(c(C)c1OCC(=O)O)CC[C@@](C)(CCC[C@@H](C)CCC[C@@H](C)CCCC(C)C)O2,-39.4% [50 µM] (active)
3,O=C(NCCCNc1cc(-c2cn(-c3ccccc3)nc2-c2cccc(O)c2)ccn1)c1ccc(F)cc1,-9.31% (active)
4,Cn1c(-c2c(N)n(Cc3ccc(C(F)(F)F)cc3)c3nc(C#N)c(C#N)nc23)nc2ccccc21,-42.3% (active)
5,Nc1nc(N)c2c(n1)NC(c1ccccc1)C1CCc3ccccc3C1=N2 (configuration not stated),24.5%
6,COc1ccc2[nH]c(O)c(/C=c3/cc4c(c(-c5cc(OC)c(OC)c(OC)c5)n3)=Nc3ccccc3-4)c2c1,1.39% (active)
7,CCOC(=O)c1c2ncccc2n2c(=O)n(-c3ccccc3C)nnc12,158%
8,COc1cccc(C(=O)NCCCNc2cc(-c3cn(-c4ccccc4)nc3-c3cccc(OC)c3)ccn2)c1,25.3%
9,N[C@@H](CCCCNCC(=O)O)C(=O)O,116%
10,CC(CCc1ccc(Cl)c(Cl)c1)NCc1ccc(C(C)(C)C)cc1 (configuration not stated),74.5%
11,O=Cc1ccc(O)c2ncccc12,-39.8% (active)
12,CCCCOc1nc2ccccc2cc1C1CNC(=O)c2ccccc2N1 (configuration not stated),25.6%
13,COc1ccc2occ(C3=C(c4c[nH]c5ccccc45)C(=O)N(O)C3=O)c2c1,66.7%
14,N#CC1=C(NC=O)Oc2c(ccc3ccccc23)C1c1ccccc1 (configuration not stated),19.1%
15,Fc1c[c-]c(-c2ccccn2)c(F)c1.[CH3-].[Pt+2].c1ccc(P(C[PH+](c2ccccc2)c2ccccc2)c2ccccc2)cc1,-13.2% (active)
16,N=C1C(c2nc(-c3ccc(Br)cc3)cs2)=C(O)CN1CC1CCCO1 (configuration not stated),48.5%
17,NS(=O)(=O)c1cnccc1Sc1ccncc1S(N)(=O)=O,86.2%
18,N#Cc1c(-c2ccccn2)[nH]c(=S)[nH]c1=O,112%
